The values below come from PubChem BioAssay (EPA / NIEHS).

Several values for one entry are separate records, joined by “and”; a condition that tells them apart may be missing. Equal entries are not always repeated. Inconclusive results are not listed. Some compounds were tested as several samples or in several runs, with calls that do not always agree. Activity calls are given as the source filed them. Rule for the calls: active = hit-call score of the fitted dose curve at least 0.9, where 1 is the maximum; inconclusive = response in the unintended direction; inactive = score below 0.9.

The target of the experiment is Cellular tumor antigen p53 (Homo sapiens) (UniProt P04637). Briefly: TOX21_p53_BLA_p2_ratio: Tox21 HCT-116 p53 Agonism Beta-lactamase Assay, Ratio, Phase 2 (AID 2283592). From the text: TOX21_p53_BLA_p2 is a cell-based, single-readout assay that uses HCT116, a human intestinal cell line, […] in a 1536-well plate.TOX21_p53_BLA_p2_ratio is an assay readout measuring reporter gene via receptor activity and designed using inducible reporter (beta lactamase induction) detected with GAL4 b-lactamase reporter gene. The signal is derived from the ratio of cleaved (ch2) to uncleaved (ch1) reporter gene substrate used as the measure of target activity.Data from the assay component TOX21_p53_BLA_p2_ratio was analyzed into 1 assay endpoint. This assay endpoint, TOX21_p53_BLA_p2_ratio, was analyzed in the positive analysis fitting direction relative to DMSO as the negative control and baseline of activity. Using a type of inducible reporter, gain-of-signal activity can be used to understand changes in the reporter gene as they relate to the gene TP53. Furthermore, this assay endpoint can be referred to as a primary readout, because this assay has produced multiple assay endpoints and this ratio serves a reporter gene function to understand target activity. To generalize the intended target to other relatable targets, this assay endpoint is annotated to the DNA binding intended target family, where the subfamily is tumor suppressor.
Chain of Cellular tumor antigen p53 (Homo sapiens) (P04637 whole entry, looked up, the tested form may be a part): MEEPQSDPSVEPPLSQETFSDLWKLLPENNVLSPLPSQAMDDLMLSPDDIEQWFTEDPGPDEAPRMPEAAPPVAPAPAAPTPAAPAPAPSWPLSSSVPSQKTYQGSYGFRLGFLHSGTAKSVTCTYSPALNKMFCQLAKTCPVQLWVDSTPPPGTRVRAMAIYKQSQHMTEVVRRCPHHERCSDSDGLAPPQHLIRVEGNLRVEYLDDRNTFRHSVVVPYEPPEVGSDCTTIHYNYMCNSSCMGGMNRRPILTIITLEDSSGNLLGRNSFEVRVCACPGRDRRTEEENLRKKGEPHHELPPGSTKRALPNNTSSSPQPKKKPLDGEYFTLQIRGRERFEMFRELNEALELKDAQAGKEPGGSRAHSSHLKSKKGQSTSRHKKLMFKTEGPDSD
Thawing Method: Place 14 mL of pre-warmed thaw medium into a 15 mL of conical tub. Remove the vial of cells to be thawed from liquid nitrogen and thaw rapidly by placing at 37C in a water bath with gentle agitation for 1-2 minutes. Decontaminate the vial by wiping with 70% ethanol before opening in a biological safety cabinet. Transfer the vial contents drop-wise into 14 mL of thaw medium in a sterile 15-mL conical tub. Centrifuge cells at 900 rpm for 4 minutes and resuspend in thaw medium. Transfer contents to the T75 tissue culture flask containing Thaw Medium and place flask in a humidified 37C/5% CO2 incubator. Switch to growth medium at first passage.Propagation Method: Aspirate medium, rinse once in DPBS, add 0.25% Trypsin/EDTA and swirl to coat the cell evenly. Add an equal volume of Growth Medium to inactivate Trypsin after 2-3 minutes incubation at 37C. Centrifuge cells at 900 rpm for 4 minutes and resuspend in growth medium. Cell should be passage or fed at least twice a week.Assay Protocol: Harvest cells from culture in growth medium and resuspend in assay medium. 2.2 Dispense 4000 cells/5 uL/well into 1536-well black/clear bottom plates using a Multidrop dispenser. After the cells were incubated at 37C for 5 hours, 23 nL of compounds dissolved in DMSO were transferred to the assay plate by a PinTool resulting in a 217-fold dilution. Incubate the plates for 16 hours at 37C, 5% CO2. Add 1 uL of 6X LiveBLAzer FRET B/G (CCF4-AM) Substrate Mixture to each well using a BioRAPTR dispenser and incubate the plates at room temperature for 2 hours. Measure fluorescence intensity at 460 and 530 nm emission and 405 nm excitation by an Envision detector. Data is expressed as the ratio of 460nm/530nm emissions. Add 4 uL of Cell-titer Glo to each well using BioRAPTR and incubate the plates at room temperature for 2 hours. Measure fluorescence intensity by a VewLux plate reader.
As to `CC(C)=CCCC(C)CC=O` (stereo not given), the outcome was inactive.

For `C=C(C)C(=O)O[C@H]1C[C@@H]2CC[C@@]1(C)C2(C)C`, the result was inactive.

Regarding `CCCCCCOC(=O)CC`, the result was inactive.

With `CC(=O)Nc1ccc(CC(=O)O)cc1`, the outcome was inactive.

Take `Cc1ncc([N+](=O)[O-])n1C`: the result was inactive.

Turning to `Nc1cccc(S(=O)(=O)c2cccc(N)c2)c1`, the result was inactive.

Take `C#C[C@]1(O)CC[C@H]2[C@@H]3CCC4=Cc5oncc5C[C@]4(C)[C@H]3CC[C@@]21C`: the result was inactive.

In the case of `CC(=O)OCCOC(C)=O`, the result was inactive.

Turning to `CCOc1ccccc1OCC`, the result was inactive.

For `O=C1CCCCCCCCCCOCCCCO1`, the outcome was inactive.

Turning to `COc1ccc(O)cc1`, the result was inactive.

For `O=C(O)c1ccc(C(=O)O)cc1`, the result was inactive.

In the case of `CCCc1ccccc1O`, the result was inactive.

`CCC(=O)OCc1ccccc1`: the outcome was inactive.

Regarding `OC[C@H]1O[C@H](O[C@]2(CCl)O[C@H](CCl)[C@@H](O)[C@@H]2O)[C@H](O)[C@@H](O)[C@H]1Cl`, the outcome was inactive.

As for `CC(O)C(C)O` (stereo not given), the result was inactive.

`CC(=O)OCC=Cc1ccccc1`: the result was inactive.

As for `CCCCOCCOCCSC#N`, the outcome was inactive.

With `O=C(O)c1cn(-c2ccc(F)cc2)c2cc(N3CCNCC3)c(F)cc2c1=O`, the result was inactive.

For `CC(=O)OCCC(C)CC(C)(C)C` (stereo not given), the outcome was inactive.

As for `CCCCCCCCCCCCSC`, the result was inactive.

For `CC(C)c1ccc(C(C)C)cc1`, the result was inactive.

Take `CC(C)(C)NC(N)=O`: the result was inactive.

With `CCCCCOC(=O)CCC`, the outcome was inactive.

For the compound `CNCCCC12CCC(c3ccccc31)c1ccccc12`, the half-maximal activity concentration (AC50) was 85.8 µM (active) and the result was inactive.

Take `OCCCCCO`: the outcome was inactive.

As to `CC(C)=CCO`, the outcome was inactive.

For `O=Nc1ccc(Nc2ccccc2)cc1`, the AC50 is 46 µM (active) and 46.3 µM (active).

Regarding `CC1=CCC(O)(C(C)C)CC1` (stereo not given), the result was inactive.

Consider `CC(C)c1cccc(O)c1`, for which the result was inactive.

Regarding `O=C1CCc2ccccc2O1`, the result was inactive.

Consider `O=C(Nc1ccccc1)c1cc([N+](=O)[O-])ccc1Cl`, for which the outcome was inactive.

As for `CC1(C)[C@@H]2CC[C@@]1(C)[C@H](O)C2`, the outcome was inactive.

Consider `Cc1ccc(Nc2ccc(O)c3c2C(=O)c2ccccc2C3=O)cc1`, for which the result was inactive.

On to `CC(C)=CCCC(C)=CCCC(C)=CCO`, for which the outcome was inactive.

On to `O=C(OCc1ccccc1)C(=O)OCc1ccccc1`, for which the outcome was inactive.

As for `CC1(C)[C@H]2CC[C@]1(C)[C@H](O)C2`, the result was inactive.

Turning to `CCCCNC(=O)NS(=O)(=O)c1ccc(C)cc1`, the outcome was inactive.

Turning to `CCCCCCCCCCCCCOS(=O)(=O)O`, the concentration at half-maximal activity (AC50) was 85.6 µM (active).
